Our source for the cytotoxicity call values is the antibiotic and cytotoxicity screens of Wong et al. (2023).

The structures appear in SMILES notation. In all, about 39,000 compounds went through this assay and about 3,300 (8.5%) were called active. What follows is part of a selection rich in actives, with near analogues and random picks from the rest.

The assay has as its system HepG2. As to the kind of experiment: cytotoxicity call (relative viability < 0.9). Particulars: 10 µM.
Regarding `C[C@@H]1CN([C@@H](C)CO)C(=O)Cc2cc(NC(=O)CCCCCC(=O)Nc3ccccc3N)ccc2O[C@@H]1CN(C)Cc1ccc(Oc2ccccc2)cc1`, the cytotoxicity call was “active”. `Cc1cccc(N2C[C@@H](CN)OC2=O)c1`: the cytotoxicity call is “inactive”. With `C[C@H]1CN([C@@H](C)CO)C(=O)c2cc(NC(=O)CCC(F)(F)F)ccc2O[C@H]1CN(C)Cc1ccc(Cl)c(Cl)c1`, the cytotoxicity call was “inactive”. For `O=C(C[C@H]1CC[C@@H]2[C@H](COC[C@@H](O)CN2CC2CCOCC2)O1)N1CCOCC1`, the cytotoxicity call is “inactive”. The result for `C[C@H](CO)N1C[C@H](C)[C@H](CN(C)C(=O)NC2CCCCC2)Oc2c(NC(=O)C3CC3)cccc2C1=O` reads “inactive”; that for `Cc1ccc(S(=O)(=O)Nc2ccc3c(c2)C(=O)N([C@@H](C)CO)C[C@H](C)[C@H](CN(C)C(=O)Cc2ccccc2)OCCCC[C@@H](C)O3)cc1`, “inactive”; that for `O=c1[nH]cc(F)c(=O)[nH]1` [listing 1 of 2 here], “active”. In the case of `C[C@H]1CCCCO[C@H](CN(C)Cc2ccc(Cl)c(Cl)c2)[C@@H](C)CN([C@@H](C)CO)C(=O)c2cc(NC(=O)Nc3ccc4c(c3)OCO4)ccc2O1`, the cytotoxicity call was “active”. `Cc1ccc(S(=O)(=O)N(C)C[C@H]2Oc3ccc(N(C)C)cc3CC(=O)N([C@@H](C)CO)C[C@@H]2C)cc1`: the cytotoxicity call was “inactive”. In the case of `CC(=O)O[C@@H]1CC[C@@]2(C)[C@@H](CC[C@]3(C)[C@@H]2C(=O)C=C2[C@@H]4[C@@H](C)[C@H](C)CC[C@]4(C)CC[C@]23C)[C@@]1(C)C(=O)O` it was “inactive”; in that of `C[C@H](CO)N1C[C@H](C)[C@@H](CN(C)Cc2ccc(Cl)c(Cl)c2)Oc2c(NC(=O)Nc3ccc(F)cc3)cccc2C1=O`, “inactive”; in that of `C[C@@H]1CCCCO[C@H](CN(C)Cc2ccc3c(c2)OCO3)[C@H](C)CN([C@@H](C)CO)C(=O)c2cc(NC(=O)Nc3ccc(F)cc3)ccc2O1`, “active”. Turning to `COc1ccc(-c2cc(=O)c3c(O)c(OC)c(OC)c(OC)c3o2)cc1OC`, the cytotoxicity call is “active”. For the compound `C[C@H](CO)N1C[C@H](C)[C@H](CN(C)Cc2ccc(Oc3ccccc3)cc2)Oc2ccc(NC(=O)CCCN(C)C)cc2CC1=O`, the cytotoxicity call was “inactive”.

Regarding `C[C@@H]1CN([C@H](C)CO)C(=O)Cc2cc(NC(=O)Cc3ccccc3)ccc2O[C@H]1CN(C)Cc1ccc(-c2ccccc2)cc1`, the cytotoxicity call is “inactive”. The result for `CC(C)N1C[C@H](C)[C@@H](CN(C)Cc2ccc(Cl)c(Cl)c2)Oc2c(cccc2-c2nnc(-c3ccncc3)o2)C1=O` reads “inactive”; that for `C[C@H](CO)N1C[C@H](C)[C@@H](CN(C)S(=O)(=O)c2cccs2)Oc2ccc(NS(C)(=O)=O)cc2CC1=O`, “inactive”. For the compound `O=C(C[C@@H]1CC[C@H]2[C@@H](COC[C@H](O)CN2C(=O)Nc2cccc(F)c2)O1)NCCCN1CCOCC1`, the cytotoxicity call is “inactive”.

As for `COc1ccc(NC(=O)Nc2ccc3c(c2)CC(=O)N([C@@H](C)CO)C[C@@H](C)[C@H](CN(C)Cc2ccc(C(F)(F)F)cc2)O3)cc1`, the cytotoxicity call was “active”. As to `C[C@H](CO)N1C[C@H](C)[C@@H](CN(C)C(=O)c2ccccn2)Oc2cc(C#Cc3ccccc3)ccc2S1(=O)=O`, the cytotoxicity call was “inactive”. The result for `C[C@@H]1CN([C@@H](C)CO)C(=O)c2cc(NC(=O)Cn3cnnn3)ccc2O[C@H]1CN(C)Cc1ccc(C(=O)Nc2ccccc2N)cc1` reads “inactive”. In the case of `C[C@@H]1CN([C@@H](C)CO)C(=O)c2cc(NS(=O)(=O)c3ccc(Cl)cc3)ccc2O[C@@H]1CN(C)Cc1ccc(C(=O)Nc2ccccc2N)cc1` it was “active”; in that of `C[C@@H]1CN([C@@H](C)CO)C(=O)c2cccc(NC(=O)Nc3ccc(F)cc3)c2O[C@H]1CN(C)Cc1ccc(-c2ccccc2)cc1`, “inactive”.

Take `C[C@H](CO)N1C[C@H](C)[C@@H](CN(C)S(=O)(=O)c2ccc(Cl)cc2)Oc2ccc(NS(=O)(=O)c3cn(C)cn3)cc2C1=O`: the cytotoxicity call is “inactive”. Turning to `Cc1cccc(NC(=O)C(C)C)c1`, the cytotoxicity call was “inactive”. In the case of `CC(C)(C)OC(=O)CC[C@@]12N=C(c3ccc(OCCCO)cc3)O[C@@H]1c1ccccc1CN(Cc1ccccc1)C2=O` it was “active”; in that of `Cc1ccc(S[C@]2(C(=O)NC3CC3)CC(=O)N(C3Cc4ccccc4C3)[C@@H]2c2ccc(CO)cc2I)cc1`, “inactive”; in that of `CCS(=O)(=O)Nc1ccc2c(c1)C(=O)N(C)[C@@H]1CC[C@H](CC(=O)NCc3ccccc3F)O[C@H]1CO2`, “inactive”. Regarding `O=C(NCCCO)c1cc2ccccc2oc1=O`, the cytotoxicity call is “inactive”. Turning to `CC(C)(C)CC(C)(C)c1ccc(O)c(Cc2ccc(Cl)cc2Cl)c1`, the cytotoxicity call is “active”. `CO[C@H]1CN(C)C(=O)c2ccc(NC(=O)CC(F)(F)F)cc2OC[C@H](C)N(S(=O)(=O)c2cn(C)cn2)C[C@H]1C`: the cytotoxicity call is “inactive”. The result for `O=C(CN1CCOCC1)NCC[C@H]1CC[C@H](NC(=O)Nc2ccccc2)[C@@H](CO)O1` reads “inactive”. `C[C@@H]1CCCCO[C@@H](CN(C)S(=O)(=O)c2cccs2)[C@@H](C)CN([C@H](C)CO)C(=O)c2cc(NC(=O)Nc3cccc4ccccc34)ccc2O1`: the cytotoxicity call is “inactive”. As to `C[C@@H]1CCCCO[C@@H](CN(C)C(=O)Nc2ccc(C(F)(F)F)cc2)[C@H](C)CN([C@@H](C)CO)C(=O)c2cc(NC(=O)Nc3ccc(F)cc3)ccc2O1`, the cytotoxicity call was “inactive”. In the case of `C[C@@H]1CN([C@@H](C)CO)C(=O)c2cc(NC(=O)Nc3ccccc3)ccc2O[C@@H](C)CCCCO[C@H]1CN(C)S(=O)(=O)c1cccc(F)c1`, the cytotoxicity call is “inactive”. In the case of `CO[C@@H]1CN(C)C(=O)c2ccc(NC(=O)C3CC3)cc2OC[C@@H](C)N(C(=O)C2CCOCC2)C[C@H]1C` it was “inactive”; in that of `COc1ccc2c3c(n(c2c1)C)[C@H](CO)N(C[C@]13CCN(CC1)C(=O)CN1CCOCC1)C(=O)Nc1ccc(cc1)F`, “inactive”; in that of `C[C@@H]1CN([C@@H](C)CO)C(=O)c2cccc(NS(=O)(=O)c3ccc(F)cc3)c2O[C@H]1CN(C)Cc1ccc(Oc2ccccc2)cc1`, “inactive”. For `C[C@@H]1CN([C@@H](C)CO)C(=O)c2cc(NS(=O)(=O)c3ccccc3)ccc2O[C@@H](C)CCCCO[C@@H]1CN(C)Cc1ccc(C(F)(F)F)cc1`, the cytotoxicity call was “inactive”. In the case of `COc1ccc(-c2nc(-c3ccc(C)cc3C)cs2)cc1` it was “inactive”; in that of `O=C(C[C@@H]1CC[C@@H]2[C@H](COC[C@H](O)CN2S(=O)(=O)c2cccc(Cl)c2)O1)NCc1ccc2c(c1)OCO2`, “inactive”; in that of `C[C@@H]1CN([C@@H](C)CO)C(=O)c2cccc(NS(=O)(=O)c3ccc(Cl)cc3)c2O[C@H]1CN(C)Cc1ccc(Oc2ccccc2)cc1`, “inactive”. `O=c1[nH]cc(F)c(=O)[nH]1` [listing 2 of 2 here]: the cytotoxicity call was “active”. The result for `COc1ccc(-c2cnc3c(c2)C(=O)N([C@@H](C)CO)C[C@@H](C)[C@@H](CN(C)C(=O)Cc2ccccn2)O3)cc1` reads “inactive”. The result for `C[C@@H]1CN([C@H](C)CO)S(=O)(=O)c2ccc(C#C[C@@H](C)O)cc2O[C@H]1CN(C)C(=O)c1ccccc1` reads “inactive”; that for `CC(C)NC(=O)Nc1cccc2c1O[C@@H](CN(C)S(=O)(=O)c1ccc(F)cc1)[C@@H](C)CN([C@@H](C)CO)C2=O`, “inactive”. In the case of `C[C@H](CO)N1C[C@H](C)[C@H](CN(C)C(=O)Nc2cccc3ccccc23)Oc2ncc(C#Cc3cccc(F)c3)cc2C1=O` it was “inactive”.

In the case of `COc1cc(O)c2c(=O)cc(C)oc2c1CC=C(C)C`, the cytotoxicity call is “inactive”. With `N=C(N)NCCCCNC(=N)N.O=S(=O)(O)O`, the cytotoxicity call was “inactive”. As to `COc1ccccc1CN1C(=O)c2ccccc2[C@](Cc2ccccc2I)(C(=O)NCC(C)C)[C@@H]1c1ccc(CO)cc1`, the cytotoxicity call is “inactive”. `O=C1O[C@H](c2ccccc2)[C@H](c2ccccc2)N2[C@H]1[C@@H](C(=O)NC[C@@H](O)c1ccccc1)[C@]1(C(=O)Nc3ccc(C#CC4=CCCCC4)cc31)[C@H]2c1ccccc1OCCO`: the cytotoxicity call is “active”. The result for `COc1ccccc1S(=O)(=O)N(C)C[C@H]1OCc2cn(nn2)CCCC(=O)N([C@H](C)CO)C[C@@H]1C` reads “inactive”.
